Screens (PubChem BioAssay)
A selection: hits, their analogues and other compounds. The true share with any hit is near 4%.
Measles CPE: protection of cells from measles virus; Measles virus-infected cells, CPE protection, absorbance; protection (pct of control), % at 4 µM; actives 1.5% (n = 140,000); AID 841; in the data active means protection mostly above about 24%, no sharp cut-off; inactive means mostly below about 26%
Arbovirus anti: arbovirus infection inhibition. arbovirus infection cell-based antiviral screen. inhibition, % at 10 µM. actives 0.37% (n = 200,000); in the data active means inhibition above about 30%
Cl transport mod: KCC2 (human) Cl- transport modulation. AID 1456. KCC2 cells, thallium flux FluoZin-2 fluorescence. B-score of Tl+ flux slope (higher = more flux/activation; lower = inhibition) at 10 µM. Q9H2X9. actives 2.2% (n = 190,000);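 active means thallium flux slope and its plate-corrected score both differing from the plate sample mean at a set confidence after two filtering rounds, in either direction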;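 further: slope of fluorescence scaled to starting intensity during 10 to 20 s after thallium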
Target sequence (Q9H2X9 whole entry, looked up): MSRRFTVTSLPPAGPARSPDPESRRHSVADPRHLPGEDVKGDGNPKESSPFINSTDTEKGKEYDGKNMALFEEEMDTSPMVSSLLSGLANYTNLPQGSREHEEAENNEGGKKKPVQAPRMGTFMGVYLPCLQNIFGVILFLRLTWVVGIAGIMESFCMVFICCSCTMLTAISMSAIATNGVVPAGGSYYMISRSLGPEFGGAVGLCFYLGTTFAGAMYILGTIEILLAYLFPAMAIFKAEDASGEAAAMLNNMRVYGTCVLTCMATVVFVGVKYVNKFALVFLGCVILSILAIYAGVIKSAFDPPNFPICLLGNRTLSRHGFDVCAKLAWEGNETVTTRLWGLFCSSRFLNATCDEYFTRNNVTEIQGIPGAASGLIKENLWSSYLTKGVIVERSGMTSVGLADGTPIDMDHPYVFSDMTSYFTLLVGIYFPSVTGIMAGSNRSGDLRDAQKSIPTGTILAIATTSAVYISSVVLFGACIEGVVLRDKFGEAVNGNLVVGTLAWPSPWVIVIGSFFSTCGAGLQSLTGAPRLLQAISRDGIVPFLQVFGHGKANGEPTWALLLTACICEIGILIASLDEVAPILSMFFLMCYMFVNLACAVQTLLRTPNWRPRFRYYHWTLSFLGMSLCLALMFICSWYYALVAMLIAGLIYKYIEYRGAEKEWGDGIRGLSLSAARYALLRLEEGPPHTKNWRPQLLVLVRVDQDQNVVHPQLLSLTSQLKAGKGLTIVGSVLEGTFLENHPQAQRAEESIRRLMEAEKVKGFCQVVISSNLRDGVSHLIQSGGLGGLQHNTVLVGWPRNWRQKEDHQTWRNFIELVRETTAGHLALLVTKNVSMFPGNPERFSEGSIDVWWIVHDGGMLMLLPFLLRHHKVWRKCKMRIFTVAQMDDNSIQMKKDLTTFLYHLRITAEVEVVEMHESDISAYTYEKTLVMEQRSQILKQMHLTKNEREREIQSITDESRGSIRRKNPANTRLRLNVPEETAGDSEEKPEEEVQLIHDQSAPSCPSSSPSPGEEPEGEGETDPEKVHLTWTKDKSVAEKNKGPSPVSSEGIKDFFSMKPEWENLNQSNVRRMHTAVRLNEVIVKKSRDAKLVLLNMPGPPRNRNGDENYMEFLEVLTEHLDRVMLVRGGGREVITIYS
ROMK mod: human ROMK K+ channel modulation, primary screen; P48048; Tet-inducible ROMK, thallium flux fluorescence; actives lie on both sides; B-score at 10 µM; actives 2% (n = 130,000); AID 1918;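 active means signal ratio slope over the read window, or its plate-corrected B-score, at least 3 SD from the plate mean, either direction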;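 further: B-score of the F/F0 ratio slope over 7 to 12 s after thallium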
HSV replic up: HSV replication enhancement | HSV replication augmentation in cells, fold increase | maximum fold increase | actives 0.005% (n = 220,000) | AID 1956; in the data active means maximum fold increase above about 1.5; inconclusive means no clear call, values can overlap the other calls; tested in PC3 cells
KCC2 secondary: confirmation of human KCC2 transport modulators | shares compounds with Cl transport mod | AID 1713 | HEK293-KCC2, thallium flux, FluoZin2 fluorescence; hits give high values | normalised thallium flux (F/F0 slope) at 10 µM | actives 15% (n = 3,700);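 active means thallium flux slope above the same plate's solvent-only control mean plus 3 SD; inconclusive means the two replicate wells disagree; inactive means no significant difference from solvent-only control wells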
KCC2 bumet counter: bumetanide-insensitive thallium flux in KCC2 cells with ouabain, counter-screen. normalized thallium flux at 10 µM. actives 49% (n = 3,700). shares compounds with Cl transport mod. HEK293-KCC2 + bumetanide/ouabain, thallium flux FluoZin2; hits give high values;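 active means thallium entry rate above the same plate's blocked-transporter control wells by more than 3 SD; inconclusive means the two repeat wells disagree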;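 further: raw slope of fluorescence over initial fluorescence between 10 and 20 s after thallium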
KCC2 secondary2: KCC2 (human) modulation, second secondary assay; shares compounds with Cl transport mod; HEK293-KCC2, thallium flux FluoZin2 fluorescence; actives lie on both sides; F/F0 rise rate, 10–20 s post-thallium; normalized thallium flux at 10 µM; actives 23% (n = 3,700); AID 1715;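 active means thallium flux slope more than 3 SD above or below the plate's solvent-only control mean, mostly below; inconclusive means the two repeat wells disagreed; inactive means no significant shift from solvent-only controls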
HEK counter1: parental HEK flux effect, counter-screen; thallium flux rate (normalised fluorescence) at 10 µM; HEK293 parental cells, thallium flux FluoZin2, ouabain; baseline-ratio fluorescence slope, 10–20 s after thallium; shares compounds with Cl transport mod; actives 46% (n = 3,700);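 active means thallium flux rate significantly above the same plate's solvent-only control wells, beyond their mean plus 3 SD; inconclusive means the two replicate wells gave conflicting results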
KCC2 ouabain: confirmation of human KCC2 modulators with ouabain; shares compounds with Cl transport mod; HEK293-KCC2, thallium flux FluoZin2 fluorescence; bidirectional: low = inhibitor, high = activator; raw Tl+ flux slope (below DMSO = inhibition, above = activation) at 10 µM; actives 48% (n = 3,700); AID 1717;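 active means thallium flux slope beyond 3 SD from same-plate DMSO control mean in most replicates, usually higher, sometimes lower; inconclusive means repeat tests gave conflicting results; inactive means no significant difference from controls in most replicates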;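 further: slope of initial-normalized fluorescence between seconds 10 and 20 after thallium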
HEK293 Tl flux2: counter-screen for KCC2 modulators: effect in parental HEK293 cells | shares compounds with Cl transport mod | thallium flux FluoZin-2 fluorescence slope | thallium flux slope at 10 µM | actives 33% (n = 3,700) | AID 1718;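 active means thallium flux slope above the same plate's solvent-control mean plus 3 SD in both duplicate wells; inconclusive means duplicate wells that disagreed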;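 further: run without ouabain in cells lacking the KCC2 cotransporter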
Large screens that a line does not name were inactive (follow-up assays come after a bar, where shown).

Cn1cc([C@@H]2C[C@H]3CN(Cc4cccc(Cl)c4)C(=O)[C@]34CCCN24)c2ccccc21	none (no result: Measles CPE)
O=C(N/N=C1\CCc2ccccc21)c1ccccc1O	none (no result: ROMK mod)
O=C(NNC(=O)c1ccc(-c2ccccc2)cc1)c1ccccc1	Cl transport mod -3.7 (no result: Measles CPE, ROMK mod) | KCC2 secondary inactive | KCC2 bumet counter inconclusive | KCC2 secondary2 inactive | HEK counter1 inactive | KCC2 ouabain inactive | HEK293 Tl flux2 inconclusive
COc1ccc(CNc2oc(COc3ccccc3)nc2C#N)cc1	none (no result: Cl transport mod, HSV replic up) | KCC2 secondary inactive | KCC2 bumet counter inconclusive | KCC2 secondary2 inactive | HEK counter1 inactive | KCC2 ouabain inconclusive | HEK293 Tl flux2 inactive
CN(c1ncc(C(F)(F)F)cc1Cl)N1C(=O)c2cccc([N+](=O)[O-])c2C1=O	none (no result: Measles CPE)
C/C(=N/NC(=O)c1ccccc1)c1ccc(NC(=O)C(F)(F)F)cc1	none (no result: Measles CPE)
CCNC(=S)Nc1cccc(F)c1C	none (no result: Measles CPE)
CC(=O)c1ccc(NC(=S)N2c3ccccc3CC2C)cc1 (centres undefined)	none (no result: Measles CPE, ROMK mod)
C=C(C)CSc1cc(C)nc2c(-c3ccccc3)c(C)nn12	none (no result: Measles CPE, Arbovirus anti, ROMK mod)
Cc1ccc(SCCC(=O)OCC(=O)Nc2ccc(S(N)(=O)=O)cc2)cc1	none (no result: Measles CPE, Arbovirus anti, ROMK mod)
COc1ccc(C(=O)c2c(-c3ccsc3)oc3ccc(-c4ccc(OC)cc4)cc23)cc1	none (no result: Measles CPE, Arbovirus anti, Cl transport mod, ROMK mod)
COc1ccc(C/C(C)=N/NC(=S)Nc2ccccc2F)cc1	Cl transport mod 55.4 (no result: Measles CPE) | KCC2 secondary inactive | KCC2 bumet counter 0.036 | KCC2 secondary2 inactive | HEK counter1 inconclusive | KCC2 ouabain 0.0391 | HEK293 Tl flux2 inconclusive
Cc1ccc(C(=O)CCC2CCCCC2=O)cc1 (centres undefined)	none (no result: Cl transport mod) | KCC2 secondary inactive | KCC2 bumet counter 0.012 | KCC2 secondary2 inactive | HEK counter1 inactive | KCC2 ouabain inconclusive | HEK293 Tl flux2 inactive
C/C(=N\NC(=O)CNC(=O)c1ccncc1)c1ccc(C)cc1	none (no result: Measles CPE, Cl transport mod)
O=C(NNC(=O)c1sccc1-n1cccc1)c1cccs1	none (no result: Measles CPE)
CC(C)(C)NC(=O)C(=O)NNC(=O)C12CC3CC(CC(C3)C1)C2	Cl transport mod 5.92 (no result: HSV replic up) | KCC2 secondary inconclusive | KCC2 bumet counter 0.0452 | KCC2 secondary2 0.0364 | HEK counter1 0.0286 | KCC2 ouabain 0.0384 | HEK293 Tl flux2 0.0232
CCC(OC(=O)C1=Cc2ccccc2OC1)C(=O)NCc1ccco1 (centres undefined)	Cl transport mod -2.8 (no result: Measles CPE) | KCC2 secondary inactive | KCC2 bumet counter inactive | KCC2 secondary2 inactive | HEK counter1 inactive | KCC2 ouabain inconclusive | HEK293 Tl flux2 inactive
Cn1nc(C(=O)Nc2nc3ccccc3[nH]2)ccc1=O	none (no result: Measles CPE)
N#CCCn1cc(/C=C/C(=O)O)c(-c2ccc(F)cc2)n1	none (no result: Measles CPE)
COc1cc(OC)cc(C(=O)NC(=S)NNC(=O)[C@H]2C[C@@H]2c2ccccc2)c1	Cl transport mod 59 (no result: Measles CPE, Arbovirus anti, ROMK mod) | KCC2 secondary 0.023 | KCC2 bumet counter 0.078 | KCC2 secondary2 0.043 | HEK counter1 0.033 | KCC2 ouabain 0.059 | HEK293 Tl flux2 0.016
COC(=O)N/N=C(\C)c1cccc(C(F)(F)F)c1	none (no result: Measles CPE, Cl transport mod)
O=C(CSCc1c(F)cccc1Cl)Nc1ccccc1C(=O)N1CCOCC1	none (no result: Measles CPE)
CC(C)(C)c1ccc(OCc2cnc(Cl)s2)cc1	none (no result: Measles CPE)
O=C(Nn1c(O)c(C=C2N=c3ccccc3=N2)sc1=S)c1ccccc1	Cl transport mod -3.5 (no result: ROMK mod) | KCC2 secondary inactive | KCC2 bumet counter inactive | KCC2 secondary2 0.022 | HEK counter1 inactive | KCC2 ouabain 0.013 | HEK293 Tl flux2 inactive
Cc1cccc(-n2ncc3c(NCc4cccnc4)ncnc32)c1	none (no result: Measles CPE, ROMK mod)
Cc1ccc(C2=NNC(c3cccc(F)c3)S2)cc1 (centres undefined)	Cl transport mod 10 (no result: Measles CPE) | KCC2 secondary inactive | KCC2 bumet counter inconclusive | KCC2 secondary2 inactive | HEK counter1 inactive | KCC2 ouabain inactive | HEK293 Tl flux2 inconclusive
COc1ccc(C)cc1NC(=O)CN(C)S(=O)(=O)c1cnc[nH]1	none (no result: Cl transport mod) | KCC2 secondary inactive | KCC2 bumet counter inactive | KCC2 secondary2 inactive | HEK counter1 inactive | KCC2 ouabain inactive | HEK293 Tl flux2 inconclusive
O=C(NNC(=O)c1cc(-c2ccccc2)nn1-c1ccccc1)c1ccccc1	Cl transport mod 29 | KCC2 secondary inactive | KCC2 bumet counter 0.1 | KCC2 secondary2 0.067 | HEK counter1 0.067 | KCC2 ouabain 0.076 | HEK293 Tl flux2 0.063
CCOc1ccc(CN(C(=O)c2oc3ccccc3c2C)C2CCS(=O)(=O)C2)cc1 (centres undefined)	none (no result: ROMK mod) | KCC2 secondary inactive | KCC2 bumet counter inactive | KCC2 secondary2 inactive | HEK counter1 inactive | KCC2 ouabain inactive | HEK293 Tl flux2 inactive
O=C(C1CC1)N1CCN=C1SCc1ccc(F)cc1	none (no result: Cl transport mod, ROMK mod)
CN(C(=O)COC(=O)c1ccc(=O)n(Cc2ccccc2)n1)c1ccccc1	none (no result: Measles CPE)
Cc1ccc(S(=O)(=O)Oc2ccccc2/C=C2\SC(=O)NC2=O)cc1	Cl transport mod -6.01 (no result: Measles CPE) | KCC2 secondary inconclusive | KCC2 bumet counter inactive | KCC2 secondary2 0.0238 | HEK counter1 0.00658 | KCC2 ouabain 0.0147 | HEK293 Tl flux2 inactive
Cc1ccccc1OS(=O)(=O)c1cn(C)c(=O)n(C)c1=O	none (no result: Measles CPE, ROMK mod)
COc1ccc(OC)c(NC(=O)C(=O)NNC(=O)c2cccs2)c1	Cl transport mod 9.87 (no result: ROMK mod) | KCC2 secondary 0.0149 | KCC2 bumet counter 0.0631 | KCC2 secondary2 inactive | HEK counter1 0.0221 | KCC2 ouabain 0.0398 | HEK293 Tl flux2 0.0149
COc1cc(S(=O)(=O)Nc2ccc(C)cc2)ccc1N=Cc1c(C)c(C#N)c(=O)n(C)c1O	none (no result: Measles CPE)
O=[N+]([O-])c1cc(Cl)c2cccnc2c1O	none (no result: Measles CPE)
O=C1NC[C@@H](Cc2cccc3ccccc23)N(CC2CCCCC2)C1=O	Cl transport mod -3 (no result: Measles CPE, Arbovirus anti, ROMK mod) | KCC2 secondary inactive | KCC2 bumet counter inactive | KCC2 secondary2 0.024 | HEK counter1 inactive | KCC2 ouabain inactive | HEK293 Tl flux2 inactive
Cc1ccnc(N2CCN(C(=O)CSc3nc4ccccc4nc3N3CCC(C)CC3)CC2)c1	Cl transport mod 4.8 (no result: Measles CPE, ROMK mod) | KCC2 secondary inactive | KCC2 bumet counter 0.0087 | KCC2 secondary2 inactive | HEK counter1 0.0094 | KCC2 ouabain inconclusive | HEK293 Tl flux2 inconclusive
